# Test results reported in PubChem BioAssay (NCATS).
# Where “and” joins values, the source holds several entries; their conditions need not be identical. Identical values can stand only once. Results filed as inconclusive are left out. Calls of active or inactive are those of the source. Calls come from the whole dose curve; as a rule, active = well fitted inhibition curve with a large enough effect in the signal ratio, with a control signal flat (not every such curve was filed as active); inconclusive = small, poorly fitted or top-dose-only effect, or effect the other way, or a change in a side signal; inactive = flat fitted curve, though single readings scatter; the % refers to the signal ratio.
# Target: Thyroid hormone receptor beta (Homo sapiens) (UniProt P10828)
# Assay: qHTS assay for small molecule antagonists of thyroid hormone receptor beta signaling (AID 588547);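 for activity change % (negative = inhibition): cells stimulated with 0.4 nM T3 agonist during compound exposure; series mostly up to about 77 µM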
# Details: TR-UAS-bla HEK293, beta-lactamase ratio, antagonist mode, 18 h
# From the text: NIH Chemical Genomics Center [NCGC] U.S. Environmental Protection Agency [EPA] National Institutes of Environmental Health Sciences [NIEHS] National Toxicology Program [NTP] NCGC Assay Overview Thyroid hormone receptor (TR) belongs to nuclear hormone receptor superfamily. There are two subtypes for TR: TR-alpha and TR-beta. TR-beta plays a major role in regulating plasma cholesterol levels and it mediates the biological activities of thyroid hormone. Screening environmental chemicals on TR-beta signaling will provide important information for the mechanism of compound action.
# NCGC Assay Protocol Summary Using a beta-lactamase reporter-gene under control of the TR response element, a cell-based assay [GeneBLAzer TR-UAS-bla-GripTite assay developed by Invitrogen] was used to measure TR-beta signaling in antagonist mode. TR-UAS-bla-GripTite HEK 293 cells were used with assay medium containing 2% charcoal/dextran FBS, 0.1 mM NEAA and 1 mM sodium pyruvate. The assay was performed in clear bottom black Greiner 1536-well plates. Library compounds were measured for their ability to inhibit the reporter gene activity. Compounds were screened in a titration series in 1536-well format. The fluorescence intensity (405 nm excitation, 460/530 nm emission) was measured using an EnVision plate reader. […] Concentration-response titration points for each compound were fitted to the Hill equation yielding concentrations of half-maximal inhibition (IC50) and maximal response (efficacy) values. qHTS protocol for TR-beta beta-lactamase assay in antagonist mode [Step] [Parameter] [Value] [Description] 1. Reagent; 5 uL; 2500 cells/well 2. Incubation; 37 C for 4 hrs 3. Compounds; 23 nL; 0.59 nM to 92 uM 4. Controls (DMSO); 23 nL 5. Agonist (Stimulator); 1uL; T3 at 0.4nM (final) concentrations 6. Incubation; 37 C for 18 hrs 7. Detection reagent; 1 uL of CCF4-dye 8. Incubation; RT for 2 hrs 9. Detection; Fluorescence; Envision plate reader
# % is set by controls: 0 for no effect and ±100 for the full control effect.
# Sequence of Thyroid hormone receptor beta (Homo sapiens) (P10828 whole entry, looked up): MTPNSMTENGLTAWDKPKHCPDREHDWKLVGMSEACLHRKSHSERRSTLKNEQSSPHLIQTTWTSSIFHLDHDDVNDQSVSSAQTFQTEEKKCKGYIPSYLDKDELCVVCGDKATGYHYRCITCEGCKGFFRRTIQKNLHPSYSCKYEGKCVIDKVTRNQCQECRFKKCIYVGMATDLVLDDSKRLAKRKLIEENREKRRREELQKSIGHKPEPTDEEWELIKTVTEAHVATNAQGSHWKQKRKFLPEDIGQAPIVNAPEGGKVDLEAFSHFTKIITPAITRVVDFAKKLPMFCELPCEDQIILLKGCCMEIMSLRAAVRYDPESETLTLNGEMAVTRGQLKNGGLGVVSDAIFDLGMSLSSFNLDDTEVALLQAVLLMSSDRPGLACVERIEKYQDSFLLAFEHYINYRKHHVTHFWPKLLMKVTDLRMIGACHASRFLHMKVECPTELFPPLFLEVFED
Compound,activity change % (negative = inhibition),Potency
Nc1ccccc1C(=O)OCCc1ccccc1,-14.2% (inactive),
CC(=NC#N)N(C)Cc1ccc(Cl)nc1,-1.79% (inactive),
CCOP(=S)(OCC)SCn1c(=O)oc2cc(Cl)ccc21,-26.9% (inactive),
COC(=O)N(OC)c1ccccc1COc1ccn(-c2ccc(Cl)cc2)n1,,6.31 µM (active)
CC(C)(C)C(O)C(Oc1ccc(-c2ccccc2)cc1)n1cncn1 (stereo not given),-13.8% (inactive),
FC(F)C(F)(F)OCC(Cn1cncn1)c1ccc(Cl)cc1Cl (stereo not given),-17.9% (inactive),
CC(Oc1cccc(Cl)c1)C(=O)O (stereo not given),10.2% (inactive),
CCC(C)(c1ccc(O)cc1)c1ccc(O)cc1,5.47% (inactive),
COC[C@H](C)N(C(=O)CCl)c1c(C)csc1C,-22.8% (inactive),
CCC[CH2][Sn]([CH2]CCC)([O]C(C)=O)[O]C(C)=O,-21.2% (inactive),
CCC(C)(CC)c1cc(NC(=O)c2c(OC)cccc2OC)on1,0.364% (inactive),
O=C(NC(=O)c1c(F)cccc1F)Nc1cc(Cl)c(OC(F)(F)C(F)F)c(Cl)c1,-14.9% (inactive),
Cn1cc(-c2ccccc2)c(=O)c(-c2cccc(C(F)(F)F)c2)c1,1.65% (inactive),
ClC1=C(Cl)C2(Cl)C3C4OC4C(Cl)C3C1(Cl)C2(Cl)Cl (stereo not given),16.3% (inactive),
FC(F)(F)c1ccc(OCCCOc2c(Cl)cc(OCC=C(Cl)Cl)cc2Cl)nc1,2.93% (inactive),
CCC(C)c1cc([N+](=O)[O-])cc([N+](=O)[O-])c1O (stereo not given),-14.7% (inactive),
c1cc2c3c(cccc3c1)CC2,3.51% (inactive),
CCCCCCCCCCCCN(C)C,-6.18% (inactive),
CNC(=O)O/N=C(\C)SC,-8.81% (inactive),
CCNc1nc(Cl)nc(NC(C)(C)C)n1,-28% (inactive),

Compound,activity change % (negative = inhibition),Potency
CCOP(=O)(OCC)SCSP(=S)(OCC)OCC,-5.46% (inactive),
O=C1c2ccccc2C(=O)C1C(=O)C(c1ccccc1)c1ccc(Cl)cc1 (stereo not given),15% (inactive),
O=P(O)(O)CCCl,22.1% (inactive) and 18.2% (inactive),
c1cc(OCC2CO2)cc(OCC2CO2)c1 (stereo not given),15% (inactive),
CSc1nnc(C(C)(C)C)c(=O)n1N,-9.71% (inactive),
OC(c1ccc(Cl)cc1)(c1cncnc1)c1ccccc1Cl (stereo not given),5.6% (inactive),
CCNc1nc(NCC)nc(SC)n1,-6.04% (inactive),
CCOP(=S)(OCC)SC(CCl)N1C(=O)c2ccccc2C1=O (stereo not given),7.21% (inactive),
CC1(C)CON(Cc2ccccc2Cl)C1=O,0.368% (inactive),
CCOC(=O)COc1cc(-c2nn(C)c(OC(F)F)c2Cl)c(F)cc1Cl,7.86% (inactive),
CCCCC(CC)COC(=O)Cl (stereo not given),-1.19% (inactive),
CCCC1COC(Cn2cncn2)(c2ccc(Cl)cc2Cl)O1 (stereo not given),12.9% (inactive) and 0.314% (inactive),
CC(C)N(C(=O)COc1nnc(C(F)(F)F)s1)c1ccc(F)cc1,-0.765% (inactive),
CCOP(=O)(OCC)SCCSCC,-4.38% (inactive),
CC(C)(C)C(=O)[C@H](Oc1ccc(Cl)cc1)n1cncn1,-10.2% (inactive),
CCOP(=S)(S)OCC,8.37% (inactive),
CO/N=C(/C(=O)OC)c1ccccc1COc1ccccc1C,-29.5% (inactive),
Nc1nc(N)nc(N)n1,-6.25% (inactive),
CCOP(=O)(NC(C)C)Oc1ccc(S(C)=O)c(C)c1 (stereo not given),7.26% (inactive),
CCCCC(CC)CO[N+](=O)[O-] (stereo not given),-3.31% (inactive),
